ADAM17 inh = ADAM17 inhibitors, primary screen, biochemical, QFRET; inhibition, % at 6.95 µM; hit rate 0.83% among 370,000; recombinant ADAM17, EDANS/DABCYL FRET peptide cleavage;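 active means inhibition above the mean of compounds lying between control limits plus 3 SD, set per campaign, cut at about 8.5% in these data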
ADAM10 inh = human ADAM10 inhibitors, primary screen, biochemical, QFRET, HTS; Disintegrin and metalloproteinase domain-containing protein 10 (Homo sapiens), O14672; recombinant ADAM10, EDANS/DABCYL FRET peptide cleavage, 3 h; inhibition, % at 7 µM; hit rate 0.62% among 370,000;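 active means inhibition above a per-campaign cutoff equal to the mean of compounds falling between control-based bounds plus 3 SD, cut at about 20% in these data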
rCAG RNA binder = binders of r(CAG) RNA repeats, primary screen, biochemical, fluorescence. r(CAG) RNA repeat, TO-PRO-1 dye displacement fluorescence. inhibition, % at 3 µM. hit rate 1.3% among 370,000;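 active means inhibition above the plate cutoff, the mean of all test compounds on that plate plus 3 SD, cut at about 35% in these data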;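 further: higher means more dye released from RNA so lower well fluorescence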
MPTP block = mitochondrial permeability transition pore inhibitors, primary screen, biochemical, isolated mouse mitochondria, absorbance; Ca2+ swelling absorbance, 30 min; inhibition, % at 10 µM; hit rate 1.4% among 360,000;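 active means inhibition of 50% or more, scaled per plate between neutral and stimulator controls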
DSG3 Ab inh = inhibitors of pemphigus antibody binding to DSG3, primary screen, biochemical, bead-based, flow cytometry, scFv-GFP; DSG3-coupled beads, scFv-anti-DSG3-GFP binding; hits give low values; hit rate 0.48% among 310,000; Desmoglein-3 (Homo sapiens), P32926; AID 588358, 2011; binding (percent of control), % at 10 µM;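 active means binding more than 3 SD below its plate's average and above zero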;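 further: hits lower antibody fragment binding to DSG3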
proKLK7 act = proKLK7 zymogen activators, primary screen, biochemical, fluorescence intensity; purified proKLK7, EDANS-DABCYL substrate fluorescence; 100% is mature enzyme control, 0% vehicle; activation, % at 7 µM; hit rate 0.9% among 370,000;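 active means activation above the mean of all tested compounds plus 3 SD, computed per campaign excluding outliers beyond control limits, cut at about 13% in these data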
Target sequence (P49862 whole entry, looked up): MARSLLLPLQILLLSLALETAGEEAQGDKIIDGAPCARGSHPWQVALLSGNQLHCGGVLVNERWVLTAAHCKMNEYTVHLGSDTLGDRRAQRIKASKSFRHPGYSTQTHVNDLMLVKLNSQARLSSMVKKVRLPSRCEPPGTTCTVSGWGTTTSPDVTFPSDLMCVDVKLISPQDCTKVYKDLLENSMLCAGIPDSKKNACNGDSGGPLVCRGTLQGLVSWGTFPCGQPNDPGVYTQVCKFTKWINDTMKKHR
rCAG binder conf = small molecules binding CAG repeat RNA – biochemical, fluorescence, confirmation. shares compounds with rCAG RNA binder. r(CAG) RNA repeat, TO-PRO-1 dye displacement fluorescence. inhibition, % at 3 µM. hit rate 70% among 4,300. AID 652065, 2013;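 active means inhibition above a per-plate cutoff, the mean inhibition of sample wells plus 3 SD, cut at about 35% in these data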;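 further: loss of TO-PRO-1 fluorescence as compound displaces dye from 1x1 AA loop RNA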
dCAG dye counter = displacement of TO-PRO-1 from CAG DNA duplex, counter-screen for rCAG RNA repeat binder project, biochemical, fluorescence, TO-PRO-1 dye, d(CAG) DNA oligo. shares compounds with rCAG RNA binder. AID 652068, 2013. d(CAG) DNA oligo TO-PRO-1 dye displacement. hit rate 94% among 4,300. inhibition, % at 3 µM;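 active means inhibition above its plate's cutoff, the mean test-well inhibition plus 3 SD, cut at about 4.8% in these data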;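 further: hits displace the dye from DNA and so lower well fluorescence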
DNA CAG DR = inhibitors of DNA CAG/GTC TO-PRO-1 complex, dose response, counter-screen for rCAG RNA repeat binder project, biochemical, fluorescence, TO-PRO-1 dye; hit rate 20% among 250; shares compounds with rCAG RNA binder; IC50, µM; DNA CAG/GTC duplex TO-PRO-1 dye displacement fluorescence; AID 686960, 2013; in the data active means IC50 below about 10 µM
Hits are given with their value; 0 = inactive; - = no result shown. The list is not random: actives were taken first. Their share in the collection is about 4.7%.

SMILES | ADAM17 inh | ADAM10 inh | rCAG RNA binder | MPTP block | DSG3 Ab inh | proKLK7 act | rCAG binder conf | dCAG dye counter | others
COc1ccc(C2O[C@@H](C)[C@@H]3C(=O)N4CCc5c([nH]c6ccccc56)[C@@H]4C[C@@H]3N2C)cc1 (some centres undefined) | 0 | 0 | 0 | - | - | 0 | - | -
Cc1cc(C)cc(NC(=S)N2CCN(c3ncc(C(F)(F)F)cc3Cl)CC2)c1 | 0 | 0 | 0 | 0 | 0 | 0 | - | -
O=C(Nc1ccccc1N1CCCC1)c1ccc(Cl)cc1Cl | 0 | 0 | 0 | 0 | 0 | 0 | - | -
NC(c1csc(NC(=O)Nc2ccccc2Cl)n1)C1CCCCC1 (centres undefined) | 0 | 0 | 0 | 0 | - | 0 | - | -
Cc1nc2cc(-c3ccccc3)nn2c(C)c1CCC(=O)NCc1ccco1 | 0 | 0 | 0 | 0 | 0 | 0 | - | -
CCc1ccc([C@@H]2CC=C(C(=O)O)[C@H](c3ccc(C(C)(C)C)cc3)N2S(=O)(=O)c2ccc(C)cc2)cc1 | 0 | 0 | 92 | 0 | 0 | 0 | 85 | 53
COc1ccccc1Cc1c(-c2ccc(Cl)cc2)nc2ccc(Br)cn12 | 0 | 0 | 42 | 0 | - | 0 | 0 | 6.8
Cc1onc(-c2ccccc2)c1C(=O)NC(=S)Nc1sc2c(c1C#N)CCC(C)C2 (centres undefined) | 0 | 0 | 42 | 0 | 0 | 0 | 0 | 15
CCSc1ncc(Cl)c(C(=O)Nc2ccc(S(=O)(=O)Nc3onc(C)c3C)cc2)n1 | 0 | 0 | 54 | 0 | 0 | 0 | 0 | 6.9
Cc1nc(S/C(=C\c2ccc(-c3ccc(C(=O)O)c(Cl)c3)o2)C(=O)O)n[nH]1 | 0 | 0 | 36 | 0 | 0 | 0 | 50 | 16
Cc1ccsc1/C=C/C1=Cc2c(sc(NC(=O)CSc3n[nH]c(N)n3)c2C#N)C(C)(C)C1 | 0 | 0 | 55 | 0 | 70 | 0 | 53 | 26
Cc1ccc(C(C)C)c(OCc2nn(CC(=O)c3ccc(OC(F)F)cc3)c3[n+]2CCCCC3)c1 | - | - | - | 0 | 0 | - | - | -
O=C(O)[C@H]1CCCN1C(=O)c1ccccc1N1C(=O)[C@@H]2Cc3c([nH]c4ccccc34)C(c3cccc(Cl)c3)N2C1=O (some centres undefined) | 0 | 0 | 39 | 0 | - | 0 | 65 | 22
Cc1cc(NS(=O)(=O)c2ccc(NC(=S)NC(=O)c3ccc(Br)cc3)cc2)no1 | 0 | 0 | 57 | 0 | 0 | 0 | 47 | 16
O=C(CN(C(=O)OCC1c2ccccc2-c2ccccc21)[C@@H](Cc1ccccc1)C(=O)O)OCc1ccc(C(=O)NCc2ccccc2)cc1 | 0 | 0 | 61 | - | - | 0 | 70 | 27 | DNA CAG DR=0
O=c1c2ccccc2nc(N/N=C/c2ccc(O)cc2)n1O | 0 | 0 | 0 | 0 | 0 | 0 | - | -
CC1CCc2c(sc(NC(=O)COC(=O)c3ccc(NC(=O)CC#N)cc3)c2C#N)C1 (centres undefined) | 0 | 0 | 39 | 0 | 0 | 0 | 37 | 18
CC1=C(C(=O)N(C(C)C)C(C)C)CC(CC(=O)NC2CCCC2)C(=O)N1CCC1=CCCCC1 (centres undefined) | 0 | 0 | 0 | 0 | - | 0 | - | -
C=C(C)CN1C(=O)C2(OCCO2)c2cc(Br)ccc21 | 0 | 0 | 0 | 0 | 0 | 0 | - | -
CC1(C(=O)NS(=O)(=O)c2ccc(F)cc2F)CCN1C(=O)Cc1ccc(-c2ccccc2)cc1 (centres undefined) | 0 | 0 | 58 | 0 | - | 0 | 44 | 11
CC1(C(=O)NS(=O)(=O)c2cccc(Cl)c2)CCN1C(=O)C1(c2ccc(Cl)cc2)CC1 (centres undefined) | 0 | 0 | 43 | 0 | - | 0 | 45 | 9.8
